In PubChem BioAssay (NCATS):
Inconclusive results are not listed. Entries that show only a call come without a potency. Values without a mark were called inactive. Active and inactive are the calls of the source. Unless noted, calls come from the whole dose curve.

How the values were obtained:
[1] = Primary qHTS for inhibitors of SARS-S pseudo-typed particle cell entry (AID 1479145); conditions: SARS-S pseudotyped particle cell entry, luciferase reporter; series mostly up to 57.1 µM; note: nearly all actives have a fitted effect of over 45% in size
[2] = Primary qHTS for Huh7 cytotoxicity: counterscreen for inhibitors of MERS-S pseudotyped particle cell entry (AID 1479147); conditions: cell viability read-out; series mostly up to 57.1 µM
[3] = Primary qHTS for inhibitors of MERS-S pseudo-typed particle cell entry (AID 1479149); conditions: MERS-S pseudotyped particle entry, luciferase; series mostly up to 57.1 µM; note: nearly all actives have a fitted effect of over 60% in size; note: potency is the fitted concentration of half-maximal effect
[4] = Primary qHTS for Vero E6 cytotoxicity: counterscreen for inhibitors of SARS-S pseudo-typed particle cell entry (AID 1479150); conditions: cell viability; series mostly up to 57.1 µM
[5] = Primary qHTS for inhibitors of La Crosse Virus (LACV) - induced cell death in SH-SY5Y cells (AID 1508616; active = well fitted inhibition curve with a large enough effect;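 note: top concentration of the series differs between compounds; higher means more rescue of cells from virus-induced death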); conditions: SH-SY5Y LACV cytopathicity rescue, ATP luminescence, 6 d; series mostly up to 9.63 µM
Summary of the method: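 SH-SY5Y cells (6000/well) plated 24 h, then given compounds by pin transfer and LACV at 0.01 MOI for 6 days at 37C. Viability measured by ATPLite luminescence, normalized to infected DMSO and uninfected DMSO.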

Question: Which Potency [1] does the source give for C=CCNC(N)=S here?
Answer: inactive

Question: And the Potency [2]?
Answer: inactive

Question: What about the Potency [3] of the same molecule?
Answer: inactive

Question: What about the Potency [4] of the same molecule?
Answer: inactive

Question: Which Potency [1] does the source give for CN(C(=O)C(Cl)Cl)c1ccc(OC(=O)c2ccco2)cc1 here?
Answer: inactive

Question: What about the Potency [2] of the same molecule?
Answer: inactive

Question: And the Potency [3]?
Answer: inactive

Question: What about the Potency [4] of the same molecule?
Answer: inactive

Question: With CN1[C@@H]2CC[C@H]1CC(OC(=O)C(O)c1ccccc1)C2 (some centres not stated) as the molecule, how does the Potency [1] read?
Answer: inactive

Question: What about the Potency [2] of the same molecule?
Answer: inactive

Question: What about the Potency [3] of the same molecule?
Answer: inactive

Question: And the Potency [4]?
Answer: inactive

Question: What does the source list for CC(=O)Nc1ccc(O)cc1?
Answer: Potency [1]: inactive; Potency [2]: inactive; Potency [3]: inactive; Potency [4]: inactive

Question: Which Potency [1] does the source give for N[C@H]1C(O)O[C@H](CO)[C@@H](O)[C@@H]1O (some centres not stated) here?
Answer: inactive

Question: And the Potency [2]?
Answer: inactive

Question: What about the Potency [3] of the same molecule?
Answer: inactive

Question: And the Potency [4]?
Answer: inactive

Question: What does the source list for NC(CO)C(=O)NNCc1ccc(O)c(O)c1O (configuration not stated)?
Answer: Potency [1]: inactive; Potency [2]: inactive; Potency [3]: inactive; Potency [4]: inactive

Question: With CC(C)C[C@H](NC(=O)[C@@H](O)[C@H](N)Cc1ccccc1)C(=O)O as the molecule, how does the Potency [1] read?
Answer: inactive

Question: And the Potency [2]?
Answer: inactive

Question: What about the Potency [3] of the same molecule?
Answer: inactive

Question: And the Potency [4]?
Answer: inactive

Question: Which results are given for CCCCCCCCCCCCCC(=O)OC(C)C?
Answer: Potency [1]: inactive; Potency [2]: inactive; Potency [3]: inactive; Potency [4]: inactive

Question: Which results are given for CN(C)[C@@H]1C(=O)C(C(N)=O)=C(O)[C@@]2(O)C(=O)C3=C(O)c4c(O)cccc4[C@@](C)(O)[C@H]3[C@H](O)[C@@H]12?
Answer: Potency [1]: inactive; Potency [2]: inactive; Potency [3]: inactive; Potency [4]: inactive

Question: Which Potency [1] does the source give for CN(C)CC/C=C1/c2ccccc2COc2ccc(CC(=O)O)cc21 here?
Answer: inactive

Question: What about the Potency [2] of the same molecule?
Answer: inactive

Question: And the Potency [3]?
Answer: inactive

Question: What about the Potency [4] of the same molecule?
Answer: inactive

Question: Which Potency [1] does the source give for CNCc1ccc(-c2[nH]c3cc(F)cc4c3c2CCNC4=O)cc1 here?
Answer: inactive

Question: What about the Potency [2] of the same molecule?
Answer: inactive

Question: What about the Potency [3] of the same molecule?
Answer: inactive

Question: And the Potency [4]?
Answer: inactive

Question: With C[C@@H]1CN(c2c(F)c(N)c3c(=O)c(C(=O)O)cn(C4CC4)c3c2F)C[C@H](C)N1 as the molecule, how does the Potency [1] read?
Answer: inactive

Question: What about the Potency [2] of the same molecule?
Answer: inactive

Question: And the Potency [3]?
Answer: inactive

Question: And the Potency [4]?
Answer: inactive

Question: Which Potency [1] does the source give for Cn1c(NCCN(CCO)CCCc2ccc([N+](=O)[O-])cc2)cc(=O)n(C)c1=O here?
Answer: inactive

Question: And the Potency [2]?
Answer: inactive

Question: And the Potency [3]?
Answer: inactive

Question: And the Potency [4]?
Answer: inactive

Question: With CC1=NN(c2ccccc2)C(=O)C1 as the molecule, how does the Potency [1] read?
Answer: inactive

Question: And the Potency [2]?
Answer: inactive

Question: And the Potency [3]?
Answer: inactive

Question: What about the Potency [4] of the same molecule?
Answer: inactive

Question: What does the source list for [O-][n+]1cccc(/C(Cl)=N/OC[C@@H](O)CN2CCCCC2)c1?
Answer: Potency [1]: inactive; Potency [2]: inactive; Potency [3]: inactive; Potency [4]: inactive

Question: For COc1ccccc1O, which Potency [1] is on record?
Answer: inactive

Question: What about the Potency [2] of the same molecule?
Answer: inactive

Question: And the Potency [3]?
Answer: inactive

Question: What about the Potency [4] of the same molecule?
Answer: inactive

Question: Which results are given for CC[N+](C)(CC)CCOC(=O)C(O)(c1ccccc1)C1CCCCC1 (configuration not stated)?
Answer: Potency [1]: inactive; Potency [2]: inactive; Potency [3]: inactive; Potency [4]: inactive

Question: With C[N+](C)(C)CC(=O)O as the molecule, how does the Potency [1] read?
Answer: inactive

Question: What about the Potency [2] of the same molecule?
Answer: inactive

Question: And the Potency [3]?
Answer: inactive

Question: And the Potency [4]?
Answer: inactive

Question: What does the source list for NCCS?
Answer: Potency [1]: inactive; Potency [2]: inactive; Potency [3]: inactive; Potency [4]: inactive

Question: What does the source list for N#C/C(=C1\SCC(c2ccccc2Cl)S1)n1ccnc1 (configuration not stated)?
Answer: Potency [1]: inactive; Potency [2]: inactive; Potency [3]: inactive; Potency [4]: inactive

Question: Which Potency [1] does the source give for COC(=O)c1ccc2c(C(=Nc3ccc(N(C)C(=O)CN4CCN(C)CC4)cc3)c3ccccc3)c(O)[nH]c2c1 here?
Answer: inactive

Question: And the Potency [2]?
Answer: inactive

Question: What about the Potency [3] of the same molecule?
Answer: inactive

Question: What about the Potency [4] of the same molecule?
Answer: inactive

Question: Which Potency [1] does the source give for CCc1c(C)[nH]c2c1C(=O)C(CN1CCOCC1)CC2 (configuration not stated) here?
Answer: inactive

Question: And the Potency [2]?
Answer: inactive

Question: What about the Potency [3] of the same molecule?
Answer: inactive

Question: And the Potency [4]?
Answer: inactive

Question: Which results are given for CC(C[N+](C)(C)C)OC(N)=O (configuration not stated)?
Answer: Potency [1]: inactive; Potency [2]: inactive; Potency [3]: inactive; Potency [4]: inactive

Question: With CC[C@H](Nc1ncnc2nc[nH]c12)c1nc2cccc(F)c2c(=O)n1-c1ccccc1 as the molecule, how does the Potency [2] read?
Answer: inactive

Question: What about the Potency [3] of the same molecule?
Answer: inactive

Question: And the Potency [4]?
Answer: inactive

Question: Which results are given for CC(C)(C)C(O)/C=C/c1ccc2c(c1)OCO2 (configuration not stated)?
Answer: Potency [2]: inactive; Potency [3]: inactive; Potency [4]: inactive

Question: With Cc1cc(O)ccc1Cl as the molecule, how does the Potency [1] read?
Answer: inactive

Question: What about the Potency [2] of the same molecule?
Answer: inactive

Question: And the Potency [3]?
Answer: inactive

Question: And the Potency [4]?
Answer: inactive

Question: And the outcome [5]?
Answer: inactive

Question: With C[C@H](CN1CCCC1)C(=O)c1ccc(C(F)(F)F)cc1 as the molecule, how does the Potency [1] read?
Answer: inactive

Question: What about the Potency [2] of the same molecule?
Answer: inactive

Question: And the Potency [4]?
Answer: inactive

Question: For CCOc1cc2ncc(C#N)c(Nc3ccc(OCc4ccccn4)c(Cl)c3)c2cc1NC(=O)/C=C/CN(C)C, which outcome [2] is on record?
Answer: inactive [at 11.4 µM]

Question: And the activity change, negative = inhibition [3]?
Answer: -11.6% [at 11.4 µM]

Question: What about the activity change, negative = cytotoxicity [4] of the same molecule?
Answer: -35.9% [at 11.4 µM]

Question: What does the source list for CCOP(=O)(OCC)C(C)NC(=O)N(CCCl)N=O (configuration not stated)?
Answer: Potency [2]: inactive; Potency [3]: inactive; Potency [4]: inactive

Question: What does the source list for CC(C)CCCC(C)CCCC(C)CCCCC(C)CCCC(C)CCCC(C)C (configuration not stated)?
Answer: Potency [2]: inactive; Potency [3]: inactive; Potency [4]: inactive

Question: With N#CC[C@H](C1CCCC1)n1cc(-c2ncnc3[nH]ccc23)cn1 as the molecule, how does the Potency [2] read?
Answer: inactive

Question: What about the Potency [3] of the same molecule?
Answer: inactive

Question: And the Potency [4]?
Answer: inactive

Question: What does the source list for CC(C)C[C@H](NC(=O)CNC(=O)c1cc(Cl)ccc1Cl)B(O)O?
Answer: Potency [1]: inactive; Potency [3]: 794 nM (active)

Question: For CC1=C(C/C=C(\C)CCC[C@H](C)CCC[C@H](C)CCCC(C)C)C(=O)c2ccccc2C1=O, which Potency [1] is on record?
Answer: inactive

Question: And the Potency [2]?
Answer: inactive

Question: What about the Potency [4] of the same molecule?
Answer: inactive

Question: For CCCOC(=O)c1ccc(O)cc1, which Potency [2] is on record?
Answer: inactive

Question: And the Potency [3]?
Answer: inactive

Question: What about the Potency [4] of the same molecule?
Answer: inactive

Question: Which results are given for C#CC(C)(CC)OC(=O)c1ccccc1C(=O)O (configuration not stated)?
Answer: Potency [2]: inactive; Potency [3]: inactive; Potency [4]: inactive

Question: Which Potency [1] does the source give for O=[N+]([O-])/N=C1\NCCN1Cc1ccc(Cl)nc1 here?
Answer: inactive

Question: And the Potency [2]?
Answer: inactive

Question: And the Potency [3]?
Answer: inactive

Question: What about the Potency [4] of the same molecule?
Answer: inactive

Question: What about the outcome [5] of the same molecule?
Answer: inactive

Question: With CC(=O)N[C@@H](Cc1ccc(O)cc1)C(=O)O as the molecule, how does the Potency [2] read?
Answer: inactive

Question: What about the Potency [3] of the same molecule?
Answer: inactive

Question: What about the Potency [4] of the same molecule?
Answer: inactive

Question: With Cc1cc(C(=O)NNCc2ccccc2)no1 as the molecule, how does the Potency [2] read?
Answer: inactive

Question: And the Potency [3]?
Answer: inactive

Question: What about the Potency [4] of the same molecule?
Answer: inactive

Question: For COc1ccc2cc(CCC(C)=O)ccc2c1, which Potency [1] is on record?
Answer: inactive

Question: What about the Potency [2] of the same molecule?
Answer: inactive

Question: And the Potency [3]?
Answer: inactive

Question: What about the Potency [4] of the same molecule?
Answer: inactive

Question: For CS(=O)(=O)Nc1ccc([N+](=O)[O-])cc1Oc1ccccc1, which Potency [2] is on record?
Answer: inactive

Question: What about the Potency [3] of the same molecule?
Answer: inactive

Question: And the Potency [4]?
Answer: inactive
